Dicer inh: human Dicer pre-microRNA cleavage inhibition; Q9UPY3; cat-ELCCA pre-miR-21 Dicer processing, chemiluminescence; stronger effect = higher value; z-score at 25 µM; hit rate 6% among 47,000; AID 1347074; in the data active means z-score above about 3, passing the limit was not always enough;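 further: higher signal means more uncleaved substrate so more Dicer inhibition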
Large screens that a line does not name were inactive. Many of the other results were omitted from the sample, so hits are more common in it than they were.

Oc1ccccc1C1=NN2C(C1)c1ccccc1OC2c1ccsc1 (configuration not stated)	none
O=C(NCc1cccs1)C1CC(c2cccc(Br)c2)=NO1 (configuration not stated)	none
CCCCOc1ccc(S(=O)(=O)n2cnc(C)c2)cc1	none
C=CCSc1nnc2c(n1)OC(c1ccc(OC)cc1OC)Nc1ccccc1-2 (configuration not stated)	none
CCOC(=O)c1sc(/S(C)=N/S(=O)(=O)c2ccccc2)c2c1CCC=C2 (configuration not stated)	none
Nc1nc2ccc(Cc3nc4ccccc4o3)cc2s1	none
CCc1nnc(NC(=O)CSc2nnnn2-c2ccccc2)s1	none
Fc1ccc(-c2cn3cccc(OCc4ccc(Cl)c(Cl)c4)c3n2)cc1	none
O=C1CC(/C=C/c2ccccc2)Cc2nc(N3CCN(c4ccccn4)CC3)ncc21 (configuration not stated)	none
CCCC(NC(=O)c1ccco1)C(=O)O (configuration not stated)	none
CCN(CC)Cc1cc(O)c(CN(CC)CC)cc1O	none
CS/C(N)=N/C(N)=Nc1ccc(Cl)cc1	none
C=CCN1C(=O)C2(/C(=C(/O)c3ccc(C)c(F)c3)C(=O)C(=O)N2CCN(C)C)c2ccccc21 (configuration not stated)	none
CC(C)(C)c1ccc2c(c1)CN(c1ccc(F)cc1)CO2	Dicer inh 6.3
Cc1nc(COc2ccc(C(C)(C)C)cc2)sc1C(=O)NN	none
CC1(C)Cc2nc3sc4c(NCCc5ccccc5)ncnc4c3cc2CO1	none
OC1(c2ccc(Cl)cc2)CCN(Cc2cn[nH]c2-c2ccc(F)cc2)CC1	none
CCOc1ccc(OCc2ccc(C(=O)NC(C)(C)C)o2)cc1	Dicer inh 3.4
C1CN(c2nsnc2OCCOc2nsnc2N2CCOCC2)CCO1	none
CCOC(=O)C(O)(c1ccc(N(C)C(=O)Nc2ccccc2)cc1)C(F)(F)F (configuration not stated)	none
CCOC(=O)c1cnc2ccc(Cl)cc2c1Nc1ccc(N(C)C)cc1	Dicer inh 3.8
Cc1ccc(/C(O)=C2\C(=O)C(=O)N(CCN3CCOCC3)C2c2cccnc2)cc1 (configuration not stated)	none
COC(=O)C1=NNC2C(=O)N(c3ccc(F)cc3)C(=O)C12 (configuration not stated)	none
Cn1c2ccccc2n2c(SCCOc3ccc(Cl)cc3)nnc12	none
Cc1ccc2c(c1)-c1cc(C)nn1C(c1ccc3c(c1)OCO3)N2 (configuration not stated)	none
Cn1nc(-c2ccccc2)cc1NC(=O)Nc1ccc(OCc2ccccc2)cc1	none
Cc1cc(C)c2c(c1)-c1cc(C)nn1C(c1cccc(O)c1)N2 (configuration not stated)	none
Cc1c(N)cccc1-c1nc2ccccc2o1	none
CCOC(=O)CN1C(=O)C(O)(CC(=O)c2cccc3ccccc23)c2ccccc21 (configuration not stated)	none
Cc1ccccc1CN1C(=O)C(O)(CC(=O)c2ccccn2)c2cc(Cl)ccc21 (configuration not stated)	none
COc1ccc(-c2cc3c(=O)oc4ccccc4c3[nH]2)cc1	Dicer inh 4.02
N=c1scc(-c2ccc(Cl)cc2)n1-c1cc(Cl)c(Cl)cc1Cl	none
O=C(NS(=O)(=O)c1ccccc1Cl)c1ccc(C(F)(F)F)cc1	none
O=C(O)CSc1nc2ccccc2s1	none
Cc1cc2n(n1)C(c1ccc(O)cc1)Nc1ccccc1-2 (configuration not stated)	none
COc1ccc(C2Nc3ccccc3-c3cc(C)nn32)cc1O (configuration not stated)	Dicer inh 3.6
O=[N+]([O-])C1=Cc2cc(Cl)cc(Cl)c2OC1c1ccc(F)cc1 (configuration not stated)	Dicer inh 5.2
O=C1C2ON(c3ccccc3)C(c3cccnc3)C2C(=O)N1c1ccc(F)cc1 (configuration not stated)	none
CCCc1cc(=O)[nH]c(SCc2noc(-c3snnc3C)n2)n1	none
O=C(OCCn1ncc2ccccc2c1=O)c1ccc2c(c1)CCO2	none
CN1C(=O)C2(/C(=C(/O)c3ccc(Cl)cc3)C(=O)C(=O)N2CCN2CCOCC2)c2ccccc21 (configuration not stated)	none
COc1ccc(Nc2sc(C(C)=O)cc2[N+](=O)[O-])cc1	none
CC(C)(C)C(=O)c1cn(CC(=O)N2CCCC2)c2ccccc12	none
CCOC(=O)c1oc2ccc(OC)cc2c1CSc1ccccn1	Dicer inh 4
COc1ccccc1-c1n[nH]c(=S)o1	Dicer inh 3.7
O=C1C(=O)N(CCCN2CCOCC2)C(c2cccnc2)/C1=C(\O)c1ccc(F)cc1 (configuration not stated)	Dicer inh 3.45
Oc1ccc(Nc2nc(-c3ccccc3)nc3ccccc23)cc1	none
O=C(c1ccc(N2C(=O)C3CC=C(Cl)CC3C2=O)cc1)N1CCOCC1 (configuration not stated)	Dicer inh 4.55
Brc1ccc(CN2CCN(Cc3ccco3)CC2)cc1	Dicer inh 4.5
CCOC(=O)c1c(C)oc2cc(Cl)c(O)c(CN(C)C)c12	none
COc1ccc(C2Nc3c(C)cc(C)cc3-c3cc(C)nn32)cc1O (configuration not stated)	Dicer inh 4.3
Cn1c(SCc2nc(-c3ccccc3)no2)nnc1-c1cccs1	Dicer inh 3.08
CN(Cc1ccccc1)S(=O)(=O)c1c(Cl)cc(C(F)(F)F)cc1Cl	none
COC(=O)c1ccc(NC2SC(=O)N(c3ccccc3)C2=O)cc1 (configuration not stated)	none
Cc1ccc(C(=O)Nc2cc(C#N)c3sc4ccccc4n3c2=O)cc1	Dicer inh 4.8
Cc1cc2n(n1)C(c1cccc(O)c1)Nc1ccccc1-2 (configuration not stated)	none
CCOC(=O)N1CCC(NC(=O)c2nccnc2C(=O)Nc2ccc(C)cc2)CC1	none
CC(C)NC(=O)N(Cc1cccnc1)Cc1cccc(Cl)c1Cl	none
COc1c(Cl)cc(Cl)cc1-c1cn2ccccc2n1	none
Cc1oc(S(=O)(=O)N2CCOCC2)cc1-c1nc(-c2ccc(C(F)(F)F)cc2)no1	none
CC1CCc2c(sc3[nH]c(=S)n(-c4ccccc4)c(=O)c23)C1 (configuration not stated)	none
O=C(CCc1ccccc1)NNc1c(Cl)cccc1Cl	none
Cc1cc2n(n1)C(c1ccc(N(C)C)cc1)Nc1ccccc1-2 (configuration not stated)	none
NC(=O)c1ccc(-n2nnnc2SCc2ccccc2Br)cc1	Dicer inh 3.99
COc1ccc(C(=O)CSc2n[nH]c(-c3ccco3)n2)cc1C	Dicer inh 5.61
Cc1nc(-c2ccc(NS(=O)(=O)c3ccc(Oc4cccc(Cl)c4C#N)cc3)cc2)cs1	none
CC1CC(N(CCC#N)S(=O)(=O)c2ccc(Br)cc2)CC(C)(C)C1 (configuration not stated)	none
O=C1c2ccc([N+](=O)[O-])cc2C(=O)N1CNc1ccc(Cl)cc1	none
COc1cccc(C2Nc3ccccc3-c3cc(C)nn32)c1OC (configuration not stated)	none
CC(C)c1ccc(/C=N/NC(=O)CC#N)cc1	none
S=C1NCN(CCc2ccccn2)CN1	none
O=C(CC1(O)C(=O)N(CCc2ccccc2)c2ccc(Br)cc21)c1ccncc1 (configuration not stated)	Dicer inh 3.6
Cc1ccc(Cn2ncc(Br)c2/C=N/NC(=S)NC(C)(C)C)cc1	none
CC1CN(S(=O)(=O)c2cc(Cl)c(Oc3ccc([N+](=O)[O-])cc3Cl)c(Cl)c2)CC(C)O1 (configuration not stated)	none
Brc1cccc(-c2nc3ccccc3[nH]2)c1	none
CCOc1nc(-c2ccc(Cl)cc2)ccc1-c1noc(-c2ccncc2)n1	none
COc1ccccc1NS(=O)(=O)c1ccc(Cl)s1	none
Cc1csc2sc(/C=C(\C#N)S(=O)(=O)c3ccc(Cl)cc3)c(C)c12	none
Cc1nonc1NC(=O)OC(C)C	none
Cc1cc(C)c(CSC2=NCCN2)c(C)c1CSC1=NCCN1	none

Screening data deposited in PubChem by Center for Chemical Genomics, University of Michigan.
